# Experimental data published in publication PMC4336329 (PLoS ONE, 2015).
# Hit rate of the full screen: of about 310,000 compounds, about 14,000 (4.5%) showed an effect of 50% or more. The effect is printed as a negative number. The sample holds strong results, similar compounds and a random draw of the others, so the mix is not that of the screen.
# Target: human ether-à-go-go-related gene (hERG) potassium channel (human, UniProt Q12809)
# Experiment: primary screen, population patch clamp on CHO cells stably expressing hERG; higher = less effect of the substance
# 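Also: peak tail current of the secondary pulse compared with the same well before compound.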
# human ether-à-go-go-related gene (hERG) potassium channel, sequence (Q12809 whole entry, looked up): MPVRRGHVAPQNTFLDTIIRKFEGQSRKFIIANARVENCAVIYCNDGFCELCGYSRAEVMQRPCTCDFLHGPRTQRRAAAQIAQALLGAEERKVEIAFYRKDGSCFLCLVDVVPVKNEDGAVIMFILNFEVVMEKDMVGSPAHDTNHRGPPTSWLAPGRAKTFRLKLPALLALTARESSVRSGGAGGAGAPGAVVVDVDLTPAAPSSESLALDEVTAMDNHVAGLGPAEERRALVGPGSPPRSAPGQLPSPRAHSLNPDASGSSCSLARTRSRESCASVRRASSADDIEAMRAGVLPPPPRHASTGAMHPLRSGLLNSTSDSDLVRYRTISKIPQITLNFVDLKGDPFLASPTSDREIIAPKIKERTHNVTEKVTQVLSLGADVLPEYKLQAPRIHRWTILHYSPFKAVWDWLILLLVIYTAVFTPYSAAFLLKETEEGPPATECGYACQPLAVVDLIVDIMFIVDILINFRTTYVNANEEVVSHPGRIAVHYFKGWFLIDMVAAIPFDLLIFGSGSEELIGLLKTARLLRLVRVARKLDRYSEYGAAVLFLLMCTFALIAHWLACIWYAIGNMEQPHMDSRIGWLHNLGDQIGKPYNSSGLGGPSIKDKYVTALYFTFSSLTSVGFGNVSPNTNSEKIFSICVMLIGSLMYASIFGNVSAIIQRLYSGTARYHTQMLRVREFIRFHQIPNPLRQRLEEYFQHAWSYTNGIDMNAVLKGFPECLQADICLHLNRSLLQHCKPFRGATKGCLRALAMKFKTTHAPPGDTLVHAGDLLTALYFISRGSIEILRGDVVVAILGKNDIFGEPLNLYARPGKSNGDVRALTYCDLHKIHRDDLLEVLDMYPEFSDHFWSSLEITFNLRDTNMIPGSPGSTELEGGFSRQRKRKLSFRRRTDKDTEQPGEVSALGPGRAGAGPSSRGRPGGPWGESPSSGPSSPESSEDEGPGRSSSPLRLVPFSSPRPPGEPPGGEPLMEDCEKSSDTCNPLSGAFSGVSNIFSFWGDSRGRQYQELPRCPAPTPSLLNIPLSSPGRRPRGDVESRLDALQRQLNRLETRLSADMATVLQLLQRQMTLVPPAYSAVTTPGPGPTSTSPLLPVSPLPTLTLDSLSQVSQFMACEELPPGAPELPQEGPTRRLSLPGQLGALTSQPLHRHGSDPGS
row,SMILES,"hERG current change (%, negative = inhibition) at 10uM [%]"
1,O=C(COC(=O)c1cc(-c2ccccc2)nc2ccccc12)Nc1ccc2c(c1)OCO2,10.7
2,CCOP(=O)(OCC)c1nc(-c2ccc(Br)cc2)oc1N1CCCCC1,-65.3
3,O=C(CCNS(=O)(=O)c1ccccc1C(F)(F)F)N1CCN(c2ccccc2O)CC1,-26.9
4,COc1ccc(OC)c(S(=O)(=O)Nc2cccc3ccc(O)cc23)c1,6
5,CCOc1ccc(C(=O)N2CCN(c3cccc(C)c3C)CC2)cc1,-79.9
6,C=CCn1c(SCC(=O)N2CCN(c3ccc(F)cc3)CC2)nnc1-c1cccs1,-68.9
7,COc1cc2c3nnc(-c4ccc(F)cc4)c-3cn(Cc3ccccc3)c2cc1OC,-37.1
8,CC1=C(c2ccccc2)[N+](=O)C2(CCCC2)N1[O-],10.3
9,OCC1CCCN(C2CCN(Cc3nc(Cc4cccc(C(F)(F)F)c4)no3)CC2)C1 (centres unmarked),-74.1
10,CN1N=C(C(=O)N2CCc3c([nH]c4ccccc34)C2c2ccccc2Cl)CCC1=O (centres unmarked),-36.9
11,N/C(=N\OC(=O)COc1ccc2ccccc2c1Br)c1ccncc1,5.98
12,O=C(Cc1ccc(Cl)cc1)c1c[nH]c(C(=O)NCc2cccnc2)c1,-0.756
13,CCOc1ccc(NC(=O)COc2nsnc2N2CCCCC2)cc1,21.6
14,CCOC(=O)N1CCC(NC(=O)c2ccc3c(=O)n4c(nc3c2)CCCC4)CC1,12
15,CCOC(=O)c1nc2cc3n(c(C)c-2c1C)C(C)C(C)=C3C.Cl (centres unmarked),-42.8
16,COc1ccc([C@@H](C)NC(=O)c2ccc3oc(C(C)C)nc3c2)cc1,26.1
17,Cc1ccccc1C(OCC(O)CN1CCCCC1CCO)c1ccccc1 (centres unmarked),-61.6
18,O=C(Cc1ccccc1)N/N=C/c1cccnc1,20.3
19,COc1ccccc1OCC(=O)NCCS(=O)(=O)N1CCN(c2ccc(F)cc2)CC1,-60.8
20,CC(C)(C)OC(=O)CNC(=O)c1[nH]cnc1C(=O)Nc1ccc(CNC(=O)OC(C)(C)C)cc1,-0.221
21,COc1cccc(CNC(=O)CCC2CCCN(C(=O)C3CCOCC3)C2)c1 (centres unmarked),1.51
22,COc1ccc(NC(=O)CCCN(C)S(=O)(=O)c2ccc(C)cc2)cc1,-26.8
23,CCc1ccc2nc3nc(C)cc(C)c3c(N)c2c1,1.12

row,SMILES,"hERG current change (%, negative = inhibition) at 10uM [%]"
1,CCCCC/S(CC1CC1(Cl)Cl)=N\S(=O)(=O)c1ccc(C)cc1 (centres unmarked),15.8
2,COc1ccc(C)cc1NC(=O)C(OC(=O)C1CC1)c1ccccc1 (centres unmarked),-12
3,O=C(c1ccccc1)c1ccc(N2CCN(C(=O)c3cccc(F)c3F)CC2)c(F)c1,-37.9
4,CCN1CCCC1CNC1=NCCCCC1 (centres unmarked),7.64
5,COc1cc(C(=O)Nc2cccnc2)cc(OC)c1OC,16.3
6,Cc1c(CCO)sc[n+]1CC(=O)OCCC12CC3CC(CC(C3)C1)C2.[Cl-],11.8
7,O=C(CN1CCN(S(=O)(=O)c2ccc(F)cc2)CC1)Nc1ccc2c(c1)OCO2,-40.6
8,O=C(NC1CCN(Cc2ccccc2)CC1)c1cccc(Br)c1,-63.8
9,COc1ccc(C(=O)NC2CCCCC2)cc1OC1CCN(C(C)C)CC1,-69.7
10,CCC(C)(C)n1nnnc1C(c1ccc(OC)c(OC)c1)N1CCN(c2ccc(OC)cc2)CC1.Cl (centres unmarked),-15.9
11,O=C(c1ccccc1)N1CCN(c2ccccc2F)CC1,10.1
12,CCN(CC(=O)Nc1c(F)cccc1F)C(=O)c1cccnc1SC,6.33
13,CN(C(=O)c1cc2c(s1)-c1ccccc1S(=O)(=O)C2)c1ccccc1F,-3.69
14,COc1ccc([N+](=O)[O-])cc1C(=O)NC1CCN(Cc2ccccc2)CC1.Cl.O,-55.3
15,Cc1ccc(OCC(=O)Nc2ccccc2N2CCCC2)c(C)c1,-3.14
16,CCn1c(SCc2ccccc2)nnc1C1CCCCC1,-11.2
17,CN(Cc1nccn1C)C(=O)C1CCC(=O)N(Cc2cccc(C(F)(F)F)c2)C1 (centres unmarked),-9.93
18,O=C(COc1ccc(S(=O)(=O)NC2CCCCC2)cc1)NC1CC1,3.4
19,CCOc1ccc(C(=O)COC(=O)Cn2cnc3c2c(=O)n(C)c(=O)n3C)cc1,-13.5
20,O=[N+]([O-])c1ccc(N2CCN(S(=O)(=O)c3ccccc3)CC2)cc1NCc1cccnc1,1.8
21,CC1Cc2ccccc2N1S(=O)(=O)c1cccc(C(=O)NCc2ccccn2)c1 (centres unmarked),-67.6
22,CCn1c(NC(=O)c2ccccc2)nc2ccccc21,4.47
23,CC(=O)N1CC2(C)CN(C(C)=O)CC(C)(C1)C2,23.8

row,SMILES,"hERG current change (%, negative = inhibition) at 10uM [%]"
1,CCN(CC(=O)Nc1ccc(NC(C)=O)cc1)C(=O)CSCC(=O)Nc1ccc(C)cc1,2.95
2,Cc1ccc(S(=O)(=O)N2CCOCC2)cc1C(=O)Nc1ccc2c(c1)CCC2,-10.6
3,COC(=O)c1cc(NC(=O)c2cccs2)ccc1N1CCOCC1,-1.74
4,COc1ccc(CN2CCN(C(=O)c3ccco3)CC2)cc1OCc1ccccc1,-51.2
5,Cc1ccc(N2CCCn3c2cc(C)c(C#N)c3=O)cc1C,-21.4
6,O=c1[nH]c(=O)n(Cc2ccco2)c(O)c1C=NC1CC1,9.35
7,CN(C)S(=O)(=O)Nc1cccc(-c2cn3c(n2)SCC3)c1,11.2
8,Cc1ccc2c(c1)N(CCC(=O)NCCN1CCOCC1)C(=O)CO2,-2.16
9,COc1cc(CC(=O)O)ccc1OCc1ccccc1,4.35
10,COc1ccc(CC(=O)NCC2CCCN(Cc3ccccc3Cl)C2)cc1 (centres unmarked),4.3
11,CN(C)c1ccc(NC(=O)CN2CCN(CC(=O)Nc3ccc(F)cc3)CC2)cc1,-77.1
12,COP(=O)(OC)c1nc(-c2ccc(C)cc2)oc1N1CCCCC1,-10.2
13,COc1ccc(OC)c(C2=NOC(C(=O)Nc3cc(C)on3)C2)c1 (centres unmarked),17.2
14,CCOC(=O)C1CCCN(C(=S)Nc2ccc(OC)cc2)C1 (centres unmarked),5.25
15,COCCn1c(CN2CCN(c3cccc(Cl)c3)CC2)nc2c1c(=O)n(C)c(=O)n2C,-53.9
16,CCOC(=O)Nc1ccc2c(c1)N(C(=O)CN1CCN(C)CC1)c1ccccc1S2.Cl,-64.4
17,CC12CCC(C/C1=N\OC(=O)c1c(F)cccc1F)C2(C)C (centres unmarked),-0.495
18,COc1ccc(NC(=O)C(=O)N/N=C/c2cccnc2)c(OC)c1,21.3
19,CCn1c(SCc2ccc(C)cc2)nnc1C1CCN(S(=O)(=O)c2ccc(OC)cc2)CC1,-64.5
20,O=C(CSc1nc2ccccc2nc1N1CCOCC1)N1CCN(c2ccccc2)CC1,-39.2
21,COc1ccccc1N1CCN(C(=O)CN2C(=O)C3CCCCC3C2=O)CC1 (centres unmarked),22.7
22,CC(=O)Nc1n[nH]c(-c2ccc(C)cc2)c1C,4.49
23,COc1ccc(S(=O)(=O)N2CCOC23CCN(S(=O)(=O)c2ccc([N+](=O)[O-])cc2)CC3)cc1,-62

row,SMILES,"hERG current change (%, negative = inhibition) at 10uM [%]"
1,O=C(NCCc1ccccc1)C1CCC(=O)N1CCc1ccccc1 (centres unmarked),8.78
2,Cc1cccc(N2CN(Cc3cccnc3)CNC2=S)c1,-3.28
3,Cc1cc(C)c2[nH]c(=O)c(CN(Cc3cccnc3)C(=S)NCCCN(C)C)cc2c1,-35.6
4,CCOC(=O)CSc1nc(N)nc(C)c1Cl,13.4
5,Cc1ccc(C(=O)Nc2cccc(O)c2)cc1S(=O)(=O)N1CCCCCC1,11.2
6,CCN(CC)CCN(C(=O)CN1C(=O)c2ccccc2C1=O)c1nc2cc3c(cc2s1)OCO3.Cl,-17.8
7,CC(CNC(=O)c1ccc(OC2CCN(Cc3ccccn3)CC2)cc1)Oc1cccnc1 (centres unmarked),-21.9
8,COc1ccc(CCNS(=O)(=O)c2ccc3c(c2)CCN3C(=O)C2CC2)cc1OC,0.919
9,CN(C)[C@@H]1C(=O)C(C(N)=O)=C(O)[C@@]2(O)C(=O)C3=C(O)c4c(O)cccc4[C@@](C)(O)C3[C@H](O)C12.Cl (some centres unmarked),-1.22
10,C/C(CC(=O)Nc1ccc2ccccc2c1)=N\NC(=O)c1ccc(O)c(O)c1,-6.73
11,O=c1cc(-c2ccc(O)c(O)c2)oc2cc(O)c(C3OC(CO)C(O)C(O)C3O)c(O)c12 (centres unmarked),3.72
12,COC(=O)c1nnn(-c2ccccc2)c1N,-7.91
13,Cc1cc(=O)oc(C)c1C(=O)NCc1ccc(F)cc1,-15.9
14,CS(=O)(=O)c1ccc(Cl)c(NC(=O)COC(=O)c2cccc(S(=O)(=O)N3CCCCC3)c2)c1,-30.9
15,O=C(NCCc1ccccc1)c1ccc(Cl)c(S(=O)(=O)N2CCCC2)c1,-23.1
16,CCOC(=O)C1CCN(Cc2nc3ccc([N+](=O)[O-])cc3c(=O)n2-c2ccc(OC)cc2OC)CC1,-53.8
17,CC(C)(C)c1ccc(COc2ccsc2C(=O)O)cc1,-6.72
18,N#Cc1c(NC(=O)c2nc3ncccn3n2)sc2c1CCCCC2,2.44
19,CCOC(=O)Cc1csc(NC(=O)NC2(C(F)(F)F)Oc3ccc(Cl)cc3O2)n1 (centres unmarked),15.8
20,Nc1c(-c2cccc(Cl)c2)cnn1-c1ccccc1,-60.3
21,O=C(CNS(=O)(=O)c1ccccc1)NCC(=O)OCc1ccc(C(=O)c2ccccc2)cc1,-61.6
22,O=C(CCc1nnc2ccc(NCc3ccco3)nn12)Nc1ccc(F)cc1F,-4.76
23,CN(CCc1ccccn1)C(=O)Nc1ccc(C(C)(C)C)cc1,-19.3
